Assay results taken from ChEMBL document CHEMBL1961873, “Compounds: GSK PKIS; Assays: Nanosyn kinase panel” (2012).

Columns and labels:
[1] = biological target: T1, Inhibitor of nuclear factor kappa-B kinase subunit epsilon (Homo sapiens) (UniProt Q14164); conditions: at 1 µM;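 note: reported values are averaged percent inhibition figures against human IKKε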
T1 sequence (whole entry): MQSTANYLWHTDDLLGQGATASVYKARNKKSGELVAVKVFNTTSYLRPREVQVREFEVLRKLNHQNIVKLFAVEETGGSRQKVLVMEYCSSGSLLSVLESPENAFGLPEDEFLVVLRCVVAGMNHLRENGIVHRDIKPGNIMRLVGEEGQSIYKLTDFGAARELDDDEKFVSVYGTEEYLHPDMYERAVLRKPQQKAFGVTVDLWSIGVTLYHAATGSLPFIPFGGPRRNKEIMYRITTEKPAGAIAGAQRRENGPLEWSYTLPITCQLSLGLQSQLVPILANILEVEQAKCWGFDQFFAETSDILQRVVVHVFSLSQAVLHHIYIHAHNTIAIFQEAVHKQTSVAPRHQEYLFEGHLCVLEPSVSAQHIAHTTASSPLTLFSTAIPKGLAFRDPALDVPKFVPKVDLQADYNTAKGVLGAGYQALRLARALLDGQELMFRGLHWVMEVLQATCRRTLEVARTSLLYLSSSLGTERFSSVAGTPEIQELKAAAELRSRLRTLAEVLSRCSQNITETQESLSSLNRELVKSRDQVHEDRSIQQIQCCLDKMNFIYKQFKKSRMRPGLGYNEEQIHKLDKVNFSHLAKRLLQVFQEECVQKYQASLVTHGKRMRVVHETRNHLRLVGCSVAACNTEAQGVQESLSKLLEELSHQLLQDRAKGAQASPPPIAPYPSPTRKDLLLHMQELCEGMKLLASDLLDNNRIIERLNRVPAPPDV

[2] = biological target: T2, Serine/threonine-protein kinase Nek1 (Homo sapiens) (UniProt Q96PY6); conditions: at 0.1 µM
T2 sequence (whole entry): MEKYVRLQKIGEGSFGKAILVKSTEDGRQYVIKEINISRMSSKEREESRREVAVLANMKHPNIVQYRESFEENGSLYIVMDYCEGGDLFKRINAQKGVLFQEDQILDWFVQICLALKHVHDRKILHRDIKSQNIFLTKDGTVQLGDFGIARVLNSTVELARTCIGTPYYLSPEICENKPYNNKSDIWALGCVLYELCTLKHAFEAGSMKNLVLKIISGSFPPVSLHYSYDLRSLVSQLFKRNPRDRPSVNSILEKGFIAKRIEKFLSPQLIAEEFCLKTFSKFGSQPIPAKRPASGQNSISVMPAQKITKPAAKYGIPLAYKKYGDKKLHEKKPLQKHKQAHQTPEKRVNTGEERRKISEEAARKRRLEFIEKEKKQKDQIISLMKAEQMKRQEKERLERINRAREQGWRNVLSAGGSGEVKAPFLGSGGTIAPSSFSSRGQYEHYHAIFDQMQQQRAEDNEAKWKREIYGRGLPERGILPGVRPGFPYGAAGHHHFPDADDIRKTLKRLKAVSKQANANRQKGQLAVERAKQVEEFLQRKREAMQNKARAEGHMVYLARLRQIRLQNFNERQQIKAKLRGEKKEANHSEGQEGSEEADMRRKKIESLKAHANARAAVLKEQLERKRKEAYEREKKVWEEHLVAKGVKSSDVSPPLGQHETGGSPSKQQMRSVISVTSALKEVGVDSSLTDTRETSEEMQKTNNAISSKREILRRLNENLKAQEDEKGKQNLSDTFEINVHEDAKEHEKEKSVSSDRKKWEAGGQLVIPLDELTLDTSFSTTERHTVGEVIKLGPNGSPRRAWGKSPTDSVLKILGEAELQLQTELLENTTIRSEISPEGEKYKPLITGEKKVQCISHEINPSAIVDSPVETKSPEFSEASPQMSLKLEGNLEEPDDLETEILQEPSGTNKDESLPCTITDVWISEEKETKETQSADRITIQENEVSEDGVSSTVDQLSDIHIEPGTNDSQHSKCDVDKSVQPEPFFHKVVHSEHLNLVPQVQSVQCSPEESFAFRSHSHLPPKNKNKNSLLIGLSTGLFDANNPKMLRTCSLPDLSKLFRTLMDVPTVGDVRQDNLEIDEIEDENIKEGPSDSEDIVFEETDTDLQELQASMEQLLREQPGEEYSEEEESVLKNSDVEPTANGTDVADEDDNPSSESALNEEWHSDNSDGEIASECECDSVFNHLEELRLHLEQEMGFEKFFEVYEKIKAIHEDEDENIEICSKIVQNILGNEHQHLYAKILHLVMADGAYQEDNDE

[3] = biological target: T2, Serine/threonine-protein kinase Nek1 (Homo sapiens); conditions: at 1 µM
[4] = biological target: T3, Serine/threonine-protein kinase Nek2 (Homo sapiens) (UniProt P51955); conditions: at 0.1 µM
T3 sequence (whole entry): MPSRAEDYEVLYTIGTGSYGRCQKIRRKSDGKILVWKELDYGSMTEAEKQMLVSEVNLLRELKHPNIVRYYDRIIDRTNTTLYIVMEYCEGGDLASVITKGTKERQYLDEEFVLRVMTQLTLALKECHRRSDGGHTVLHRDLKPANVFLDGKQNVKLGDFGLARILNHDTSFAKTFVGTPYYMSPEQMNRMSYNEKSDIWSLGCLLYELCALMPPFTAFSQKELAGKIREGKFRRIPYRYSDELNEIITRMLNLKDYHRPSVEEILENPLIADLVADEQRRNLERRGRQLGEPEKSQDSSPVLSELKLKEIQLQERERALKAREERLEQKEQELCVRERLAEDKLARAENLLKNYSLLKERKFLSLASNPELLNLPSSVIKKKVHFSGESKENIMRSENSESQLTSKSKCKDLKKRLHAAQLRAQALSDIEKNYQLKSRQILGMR

[5] = biological target: T3, Serine/threonine-protein kinase Nek2 (Homo sapiens); conditions: at 1 µM
[6] = biological target: Serine/threonine-protein kinase Nek6 (Homo sapiens) (UniProt Q9HC98); conditions: at 0.1 µM
Serine/threonine-protein kinase Nek6 (Homo sapiens), sequence (Q9HC98 whole entry): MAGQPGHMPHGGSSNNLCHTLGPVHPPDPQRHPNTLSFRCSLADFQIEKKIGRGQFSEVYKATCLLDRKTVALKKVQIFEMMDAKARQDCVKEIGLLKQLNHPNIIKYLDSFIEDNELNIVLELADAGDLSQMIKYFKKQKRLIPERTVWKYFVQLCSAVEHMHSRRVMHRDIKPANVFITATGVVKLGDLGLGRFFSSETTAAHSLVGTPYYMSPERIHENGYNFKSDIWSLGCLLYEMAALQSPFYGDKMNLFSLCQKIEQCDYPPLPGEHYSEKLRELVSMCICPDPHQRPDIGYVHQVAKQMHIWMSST

[7] = biological target: Serine/threonine-protein kinase Nek6 (Homo sapiens) (UniProt Q9HC98); conditions: at 1 µM
[8] = biological target: Serine/threonine-protein kinase Nek7 (Homo sapiens) (UniProt Q8TDX7); conditions: at 0.1 µM
Serine/threonine-protein kinase Nek7 (Homo sapiens), sequence (Q8TDX7 whole entry, looked up): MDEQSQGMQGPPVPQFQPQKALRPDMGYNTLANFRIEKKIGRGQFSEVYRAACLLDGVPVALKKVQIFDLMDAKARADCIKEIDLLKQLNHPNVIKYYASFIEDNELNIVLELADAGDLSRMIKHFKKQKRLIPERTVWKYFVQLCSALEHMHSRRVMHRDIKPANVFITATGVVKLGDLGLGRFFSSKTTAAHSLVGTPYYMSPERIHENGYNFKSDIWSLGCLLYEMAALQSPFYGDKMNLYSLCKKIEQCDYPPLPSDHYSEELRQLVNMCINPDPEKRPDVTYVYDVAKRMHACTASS

[9] = biological target: Serine/threonine-protein kinase Nek7 (Homo sapiens) (UniProt Q8TDX7); conditions: at 1 µM
[10] = biological target: T4, Serine/threonine-protein kinase Nek9 (Homo sapiens) (UniProt Q8TD19); conditions: at 0.1 µM
T4 sequence (whole entry): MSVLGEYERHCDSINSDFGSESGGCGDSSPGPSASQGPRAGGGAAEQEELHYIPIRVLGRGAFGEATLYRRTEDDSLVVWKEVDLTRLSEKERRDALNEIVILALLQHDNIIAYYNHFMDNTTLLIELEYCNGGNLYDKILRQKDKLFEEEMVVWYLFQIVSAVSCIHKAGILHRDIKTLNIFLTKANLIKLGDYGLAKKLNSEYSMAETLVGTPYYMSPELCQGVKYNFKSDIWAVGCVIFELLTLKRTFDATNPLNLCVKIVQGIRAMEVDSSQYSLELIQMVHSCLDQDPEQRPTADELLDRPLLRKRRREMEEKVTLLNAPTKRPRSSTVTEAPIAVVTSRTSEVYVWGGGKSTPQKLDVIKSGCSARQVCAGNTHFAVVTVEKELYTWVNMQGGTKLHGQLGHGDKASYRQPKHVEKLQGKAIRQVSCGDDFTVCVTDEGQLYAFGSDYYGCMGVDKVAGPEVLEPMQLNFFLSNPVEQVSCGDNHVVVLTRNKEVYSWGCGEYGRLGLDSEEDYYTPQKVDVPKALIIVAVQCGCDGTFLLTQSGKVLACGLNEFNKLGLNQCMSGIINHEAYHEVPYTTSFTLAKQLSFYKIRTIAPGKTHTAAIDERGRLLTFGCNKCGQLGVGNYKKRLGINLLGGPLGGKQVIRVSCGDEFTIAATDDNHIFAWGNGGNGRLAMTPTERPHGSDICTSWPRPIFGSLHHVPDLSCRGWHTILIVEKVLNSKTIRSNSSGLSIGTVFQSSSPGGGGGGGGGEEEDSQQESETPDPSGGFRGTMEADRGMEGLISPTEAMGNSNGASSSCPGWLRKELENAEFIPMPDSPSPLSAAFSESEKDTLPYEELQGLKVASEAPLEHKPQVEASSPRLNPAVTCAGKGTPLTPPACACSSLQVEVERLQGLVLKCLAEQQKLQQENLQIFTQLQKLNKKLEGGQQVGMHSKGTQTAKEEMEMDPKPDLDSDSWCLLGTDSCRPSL

[11] = biological target: T4, Serine/threonine-protein kinase Nek9 (Homo sapiens); conditions: at 1 µM
[12] = biological target: Serine/threonine-protein kinase PLK1 (Homo sapiens) (UniProt P53350); conditions: at 0.1 µM
Serine/threonine-protein kinase PLK1 (Homo sapiens), sequence (P53350 whole entry): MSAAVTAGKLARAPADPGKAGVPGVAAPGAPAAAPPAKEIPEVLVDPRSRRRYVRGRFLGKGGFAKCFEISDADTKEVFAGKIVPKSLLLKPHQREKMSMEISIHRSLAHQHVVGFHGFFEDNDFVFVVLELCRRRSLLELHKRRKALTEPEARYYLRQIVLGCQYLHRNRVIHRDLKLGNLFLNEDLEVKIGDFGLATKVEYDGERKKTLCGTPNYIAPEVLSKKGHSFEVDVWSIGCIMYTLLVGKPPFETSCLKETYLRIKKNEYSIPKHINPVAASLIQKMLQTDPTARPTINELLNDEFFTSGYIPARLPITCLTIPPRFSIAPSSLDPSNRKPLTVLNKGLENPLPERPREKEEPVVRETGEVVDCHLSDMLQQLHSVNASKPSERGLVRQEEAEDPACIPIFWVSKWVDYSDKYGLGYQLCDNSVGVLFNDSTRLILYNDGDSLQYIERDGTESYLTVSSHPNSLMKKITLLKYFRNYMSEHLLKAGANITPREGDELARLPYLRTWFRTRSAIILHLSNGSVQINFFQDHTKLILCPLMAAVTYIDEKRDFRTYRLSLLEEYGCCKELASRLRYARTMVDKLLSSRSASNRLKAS

[13] = biological target: Serine/threonine-protein kinase PLK1 (Homo sapiens) (UniProt P53350); conditions: at 1 µM
[14] = biological target: T5, Dual specificity protein kinase TTK (Homo sapiens) (UniProt P33981); conditions: at 0.1 µM
T5 sequence (whole entry): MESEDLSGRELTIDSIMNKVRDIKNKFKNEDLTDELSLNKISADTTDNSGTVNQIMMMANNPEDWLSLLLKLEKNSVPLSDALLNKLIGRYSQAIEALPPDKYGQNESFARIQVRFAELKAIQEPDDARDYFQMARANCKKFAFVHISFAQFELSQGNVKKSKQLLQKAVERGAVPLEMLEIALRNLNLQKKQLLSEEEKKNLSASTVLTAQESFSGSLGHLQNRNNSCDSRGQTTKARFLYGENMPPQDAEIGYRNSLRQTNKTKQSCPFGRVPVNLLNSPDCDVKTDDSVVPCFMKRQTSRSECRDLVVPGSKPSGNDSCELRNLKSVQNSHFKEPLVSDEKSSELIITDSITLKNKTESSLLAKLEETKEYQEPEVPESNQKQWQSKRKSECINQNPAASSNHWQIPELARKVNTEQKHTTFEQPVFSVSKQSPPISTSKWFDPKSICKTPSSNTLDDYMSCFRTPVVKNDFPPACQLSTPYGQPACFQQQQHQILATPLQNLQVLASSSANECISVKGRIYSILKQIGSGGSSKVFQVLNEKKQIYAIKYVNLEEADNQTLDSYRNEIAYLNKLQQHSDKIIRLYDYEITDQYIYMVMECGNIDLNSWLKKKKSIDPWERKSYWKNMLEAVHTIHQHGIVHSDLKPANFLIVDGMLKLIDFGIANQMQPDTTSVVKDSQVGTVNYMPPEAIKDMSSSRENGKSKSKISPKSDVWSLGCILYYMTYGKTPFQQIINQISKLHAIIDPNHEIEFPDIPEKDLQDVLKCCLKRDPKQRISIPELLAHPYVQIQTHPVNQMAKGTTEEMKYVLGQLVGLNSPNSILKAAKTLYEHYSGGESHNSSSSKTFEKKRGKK

[15] = system: T6, Receptor-type tyrosine-protein kinase FLT3 (Homo sapiens), P36888 [D835Y]; conditions: at 1 µM
T6 sequence (whole entry): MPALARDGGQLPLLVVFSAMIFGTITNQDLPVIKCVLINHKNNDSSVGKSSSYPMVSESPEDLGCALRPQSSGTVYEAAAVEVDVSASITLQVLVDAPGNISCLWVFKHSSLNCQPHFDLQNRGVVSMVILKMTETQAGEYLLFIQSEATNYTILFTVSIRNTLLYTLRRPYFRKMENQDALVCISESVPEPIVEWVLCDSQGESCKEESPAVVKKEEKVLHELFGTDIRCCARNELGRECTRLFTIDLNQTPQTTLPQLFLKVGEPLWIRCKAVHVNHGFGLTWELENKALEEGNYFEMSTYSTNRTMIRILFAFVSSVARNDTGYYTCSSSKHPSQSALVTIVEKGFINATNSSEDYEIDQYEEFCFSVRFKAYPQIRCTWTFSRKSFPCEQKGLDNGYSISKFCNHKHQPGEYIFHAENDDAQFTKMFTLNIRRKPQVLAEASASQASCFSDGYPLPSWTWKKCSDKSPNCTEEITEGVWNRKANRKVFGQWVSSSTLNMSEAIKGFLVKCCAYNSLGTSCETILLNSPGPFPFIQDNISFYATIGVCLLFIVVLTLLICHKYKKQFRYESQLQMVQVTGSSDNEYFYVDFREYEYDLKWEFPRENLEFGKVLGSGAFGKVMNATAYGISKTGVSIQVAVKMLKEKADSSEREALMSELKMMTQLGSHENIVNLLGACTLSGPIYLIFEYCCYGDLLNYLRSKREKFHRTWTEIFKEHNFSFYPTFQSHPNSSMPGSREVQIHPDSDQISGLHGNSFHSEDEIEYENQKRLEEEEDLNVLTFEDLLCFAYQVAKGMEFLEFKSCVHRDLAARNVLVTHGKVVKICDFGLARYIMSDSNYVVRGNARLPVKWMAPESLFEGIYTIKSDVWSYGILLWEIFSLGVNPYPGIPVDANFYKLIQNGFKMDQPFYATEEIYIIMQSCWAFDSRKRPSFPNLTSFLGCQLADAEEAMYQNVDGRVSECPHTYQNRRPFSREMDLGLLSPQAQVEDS

[16] = biological target: Vascular endothelial growth factor receptor 3 (Homo sapiens) (UniProt P35916); conditions: at 0.1 µM
Vascular endothelial growth factor receptor 3 (Homo sapiens), sequence (P35916 whole entry): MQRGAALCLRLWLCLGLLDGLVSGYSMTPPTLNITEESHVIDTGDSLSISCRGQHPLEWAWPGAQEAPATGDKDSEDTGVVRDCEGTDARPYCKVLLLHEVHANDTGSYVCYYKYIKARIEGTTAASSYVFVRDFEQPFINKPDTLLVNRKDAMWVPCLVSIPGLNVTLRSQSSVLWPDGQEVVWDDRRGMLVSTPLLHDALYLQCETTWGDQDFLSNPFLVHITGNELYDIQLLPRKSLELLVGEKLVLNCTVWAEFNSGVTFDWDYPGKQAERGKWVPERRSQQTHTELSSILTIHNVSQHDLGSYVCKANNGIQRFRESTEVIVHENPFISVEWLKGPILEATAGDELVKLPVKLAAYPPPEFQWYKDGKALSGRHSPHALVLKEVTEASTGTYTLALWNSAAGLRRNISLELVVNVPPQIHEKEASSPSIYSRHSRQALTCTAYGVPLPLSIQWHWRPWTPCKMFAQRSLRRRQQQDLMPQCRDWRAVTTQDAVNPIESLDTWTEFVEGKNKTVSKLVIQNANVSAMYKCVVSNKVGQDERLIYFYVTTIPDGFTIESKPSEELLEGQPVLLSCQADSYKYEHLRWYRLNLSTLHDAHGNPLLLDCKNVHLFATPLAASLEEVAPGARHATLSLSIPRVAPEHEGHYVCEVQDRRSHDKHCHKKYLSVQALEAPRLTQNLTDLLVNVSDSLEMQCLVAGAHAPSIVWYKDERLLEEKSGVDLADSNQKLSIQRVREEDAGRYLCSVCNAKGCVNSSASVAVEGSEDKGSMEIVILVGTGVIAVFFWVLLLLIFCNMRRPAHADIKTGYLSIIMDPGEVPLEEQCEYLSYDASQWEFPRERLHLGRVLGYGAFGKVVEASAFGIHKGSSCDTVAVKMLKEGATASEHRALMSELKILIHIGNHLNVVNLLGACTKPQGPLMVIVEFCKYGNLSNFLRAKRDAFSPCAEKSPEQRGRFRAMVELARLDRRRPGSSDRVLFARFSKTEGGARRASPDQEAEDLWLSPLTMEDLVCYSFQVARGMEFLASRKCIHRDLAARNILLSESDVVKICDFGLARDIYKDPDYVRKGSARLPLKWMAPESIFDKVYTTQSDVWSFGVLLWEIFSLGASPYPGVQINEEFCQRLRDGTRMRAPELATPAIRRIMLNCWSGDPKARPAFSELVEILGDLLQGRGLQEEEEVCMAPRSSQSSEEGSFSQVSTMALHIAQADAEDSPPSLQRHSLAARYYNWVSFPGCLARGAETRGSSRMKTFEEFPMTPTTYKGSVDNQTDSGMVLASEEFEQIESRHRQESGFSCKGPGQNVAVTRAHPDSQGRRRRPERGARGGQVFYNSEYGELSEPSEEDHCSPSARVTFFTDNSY

[17] = biological target: Vascular endothelial growth factor receptor 3 (Homo sapiens) (UniProt P35916); conditions: at 1 µM
[18] = biological target: Macrophage colony-stimulating factor 1 receptor (Homo sapiens) (UniProt P07333); conditions: at 0.1 µM
Macrophage colony-stimulating factor 1 receptor (Homo sapiens), sequence (P07333 whole entry): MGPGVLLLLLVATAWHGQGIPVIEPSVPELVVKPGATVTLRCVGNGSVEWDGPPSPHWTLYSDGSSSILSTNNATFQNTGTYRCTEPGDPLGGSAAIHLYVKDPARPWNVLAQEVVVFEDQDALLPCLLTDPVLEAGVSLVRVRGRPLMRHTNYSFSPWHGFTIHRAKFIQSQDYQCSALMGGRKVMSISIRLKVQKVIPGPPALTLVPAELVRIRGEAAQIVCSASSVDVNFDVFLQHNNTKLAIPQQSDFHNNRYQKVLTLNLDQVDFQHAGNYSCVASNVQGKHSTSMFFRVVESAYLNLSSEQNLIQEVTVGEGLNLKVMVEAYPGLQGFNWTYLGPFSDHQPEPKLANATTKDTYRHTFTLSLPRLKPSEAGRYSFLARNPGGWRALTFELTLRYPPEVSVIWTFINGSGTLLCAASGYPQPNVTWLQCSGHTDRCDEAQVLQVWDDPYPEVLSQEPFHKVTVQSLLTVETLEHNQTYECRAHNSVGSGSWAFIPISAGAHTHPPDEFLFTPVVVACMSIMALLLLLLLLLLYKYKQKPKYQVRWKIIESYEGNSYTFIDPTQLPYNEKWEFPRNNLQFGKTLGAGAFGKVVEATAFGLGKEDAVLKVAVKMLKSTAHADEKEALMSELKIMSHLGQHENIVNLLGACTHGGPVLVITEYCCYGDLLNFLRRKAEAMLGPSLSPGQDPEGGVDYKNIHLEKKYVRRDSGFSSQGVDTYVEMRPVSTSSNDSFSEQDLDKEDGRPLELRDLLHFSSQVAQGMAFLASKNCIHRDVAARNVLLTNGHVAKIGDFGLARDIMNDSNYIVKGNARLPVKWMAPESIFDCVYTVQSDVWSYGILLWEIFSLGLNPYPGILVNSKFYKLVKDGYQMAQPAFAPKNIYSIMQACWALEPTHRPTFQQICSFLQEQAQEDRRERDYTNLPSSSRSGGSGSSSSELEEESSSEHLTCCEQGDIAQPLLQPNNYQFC

[19] = biological target: Macrophage colony-stimulating factor 1 receptor (Homo sapiens) (UniProt P07333); conditions: at 1 µM
[20] = biological target: Tyrosine-protein kinase Fyn (Homo sapiens) (UniProt P06241); conditions: at 0.1 µM
Tyrosine-protein kinase Fyn (Homo sapiens), sequence (P06241 2-537 limits assumed): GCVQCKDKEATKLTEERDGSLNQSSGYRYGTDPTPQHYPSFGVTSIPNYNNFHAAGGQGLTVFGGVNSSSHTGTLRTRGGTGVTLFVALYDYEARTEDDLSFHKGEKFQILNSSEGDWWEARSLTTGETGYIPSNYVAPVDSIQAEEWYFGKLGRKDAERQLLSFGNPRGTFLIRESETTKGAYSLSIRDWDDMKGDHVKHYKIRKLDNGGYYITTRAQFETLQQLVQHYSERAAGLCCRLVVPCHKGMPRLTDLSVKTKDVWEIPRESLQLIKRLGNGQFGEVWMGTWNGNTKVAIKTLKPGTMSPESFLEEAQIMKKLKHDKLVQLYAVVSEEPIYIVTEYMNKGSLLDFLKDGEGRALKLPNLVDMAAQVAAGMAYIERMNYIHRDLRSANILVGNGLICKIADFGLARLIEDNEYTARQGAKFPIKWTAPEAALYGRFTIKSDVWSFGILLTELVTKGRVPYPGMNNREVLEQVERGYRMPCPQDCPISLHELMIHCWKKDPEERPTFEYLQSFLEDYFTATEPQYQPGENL

| SMILES | inhibition [1] | inhibition [2] | inhibition [3] | inhibition [4] | inhibition [5] | inhibition [6] | inhibition [7] | inhibition [8] | inhibition [9] | inhibition [10] | inhibition [11] | inhibition [12] | inhibition [13] | inhibition [14] | inhibition [15] | inhibition [16] | inhibition [17] | inhibition [18] | inhibition [19] | inhibition [20] |
| --- | --- | --- | --- | --- | --- | --- | --- | --- | --- | --- | --- | --- | --- | --- | --- | --- | --- | --- | --- | --- |
| Cc1ccc(O)cc1Nc1ccnc2cc(-c3ccccn3)ccc12 | 4.69% | 2.99% | 2.32% | 5.83% | 4.75% | 5.8% | -1.66% | 3.67% | 3.3% | 2.78% | -1.26% | 3.38% | 4.98% | 6.34% | 4.47% | 62.5% | 88.8% | 4.3% | 20.4% | 55.6% |
| CCNC(=O)O[C@H]1CN[C@H](C#Cc2cc3ncnc(Nc4ccc(OCc5cccc(F)c5)c(Cl)c4)c3s2)C1 | 2.76% | 1.8% | 2.36% | 3.33% | 6.2% | 3.89% | 0.56% | 3.85% | 3.51% | 12% | 4.6% | 3.22% | 3.29% | 2.67% | 2.57% | 5.21% | -0.66% | 3.01% | 2.53% | 3.33% |
